Screening data from PubChem BioAssay.
A selection: hits, their analogues and other compounds. The true share with any hit is near 19%.
Giardia killer: Small Molecules that selectively kill Giardia lamblia: qHTS; activity change, % at 7.66 µM, hits read low; Giardia lamblia trophozoite viability; hit rate 0.15% among 340,000; AID 540267, 2011; in the data active = activity change below about -80%; inconclusive = between about -30% and that limit;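 also: parasites exposed to compound for two days anaerobically before the ATP read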
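Giardia lamblia trophozoites (100 cells/well) were incubated with compounds for 48 h at 37 deg C under anaerobic conditions. Viability was read as ATP content by one-step luminescence after 15-30 min at room temperature.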
DT40 TDP1 no CPT: qHTS for Inhibitors of human tyrosyl-DNA phosphodiesterase 1 (TDP1): qHTS in cells in absence of CPT. DT40 Tdp1-/- hTDP1 cells, no CPT, ATP luminescence, 48 h. Potency, µM (series often up to 46.2 µM), most hits filed as inhibitors. hit rate 15% among 420,000. AID 686978, 2013; also: nearly all actives have a fitted effect of over 55% in size
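Cells were dispensed at 400 per well, compounds added by pin tool, plates incubated ≥48 hr at 37 °C, then CellTiter-Glo added for 30 min at room temperature before luminescence reading. Line: DT40 Tdp1-/- complemented with hTDP1; camptothecin omitted.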
ELG1 repair inh: qHTS screen for small molecules that inhibit ELG1-dependent DNA repair in human embryonic kidney (HEK293T) cells expressing luciferase-tagged ELG1; HEK293T ELG1-luciferase reporter, luminescence, 16 h; DNA damage induced by 5-fluorouridine; hit rate 2.3% among 330,000; Potency, µM (highest dose often 46.1 µM), hits mostly inhibitors; also: nearly all actives have a fitted effect of over 55% in size
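Step one: seed 2,000 cells per well. Step two: pin-transfer compound or DMSO alongside 5-fluorouridine. Step three: incubate 16 hr, 37 °C, 5% CO2. Step four: add ONE-Glo, wait 30 min, read luminescence.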
TDP1 block: qHTS Assay for Inhibitors of Tyrosyl-DNA Phosphodiesterase (TDP1) | Potency, µM (top dose mostly 130 µM), actives largely listed as inhibitors | hit rate 0.28% among 350,000 | AID 485290, 2010 | recombinant TDP1, AlphaScreen DNA substrate cleavage | Tyrosyl-DNA phosphodiesterase 1 (Homo sapiens), Q9NUW8; also: nearly all actives have a fitted effect of over 40% in size
Target sequence (Q9NUW8 whole entry, looked up): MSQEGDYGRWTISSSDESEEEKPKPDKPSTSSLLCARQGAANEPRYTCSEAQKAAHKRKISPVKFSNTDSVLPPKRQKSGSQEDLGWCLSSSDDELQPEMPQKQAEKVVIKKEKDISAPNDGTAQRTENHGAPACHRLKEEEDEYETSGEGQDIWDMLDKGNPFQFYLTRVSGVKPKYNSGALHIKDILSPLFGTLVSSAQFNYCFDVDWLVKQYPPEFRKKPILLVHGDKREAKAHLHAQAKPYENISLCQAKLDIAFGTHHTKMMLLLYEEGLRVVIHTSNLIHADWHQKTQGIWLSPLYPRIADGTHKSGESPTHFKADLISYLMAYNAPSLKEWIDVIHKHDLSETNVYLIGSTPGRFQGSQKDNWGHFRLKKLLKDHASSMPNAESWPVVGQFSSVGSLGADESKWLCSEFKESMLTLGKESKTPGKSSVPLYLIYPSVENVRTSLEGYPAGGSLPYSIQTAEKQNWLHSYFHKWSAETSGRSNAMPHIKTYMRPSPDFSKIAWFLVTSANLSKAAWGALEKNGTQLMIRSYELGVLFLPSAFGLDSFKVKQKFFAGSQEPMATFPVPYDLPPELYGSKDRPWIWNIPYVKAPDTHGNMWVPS
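Here, a 5' biotin and 3' phosphotyrosine-FITC DNA oligonucleotide reports Tdp1 activity: intact substrate bridges AlphaScreen beads, while cleavage leaves a 3' phosphate and drops signal. All incubations at room temperature.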
DT40 TDP1 CPT: qHTS for Inhibitors of human tyrosyl-DNA phosphodiesterase 1 (TDP1): qHTS in cells in presence of CPT | Potency, µM (top dose mostly 46.2 µM), most hits filed as inhibitors | AID 686979, 2013 | chicken DT40 Tdp1-/-;hTDP1 cells + 20 nM CPT, ATP luminescence, 48 h | hit rate 12% among 420,000; also: nearly all actives have a fitted effect of over 55% in size
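Cell growth measured by CellTiter-Glo luminescence after a minimum 48 h, 37 C compound exposure with 20 nM CPT in Tdp1-knockout DT40 cells stably expressing hTDP1, seeded 400/well; qHTS titration format.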
IL1B secr inh: qHTS for Inhibitors of Inflammasome Signaling: IL-1-beta AlphaLISA Primary Screen; THP-1 LPS/ATP IL-1B secretion, AlphaLISA, 16 h; stronger effect = lower value; activity change, % at 57.5 µM; hit rate 4.7% among 360,000; in the data active = activity change below about -50%; inconclusive = mostly about -30% to -49%
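Secreted IL-1B measured by AlphaLISA bead assay after 16 h compound exposure of THP-1 cells; compounds (final up to 57.5 uM) added 1 h before LPS (250 ng/mL) and ATP (1.25 mM) stimulation; lower signal means less secretion.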
Each line names hits and unclear results; the compound was inactive in the other large screens. Unless noted, calls follow the shape of the dose curve; as a rule, active = well fitted curve in the direction sought with a large enough effect; inconclusive = small, poorly fitted or top-dose-only effect, or another doubt; inactive = no such curve, though single readings can be large; an effect the other way counts as inactive or inconclusive.

C=CCN(c1ccccc1)S(=O)(=O)c1ccc2c(c1)oc(=O)n2C	DT40 TDP1 CPT inconclusive
c1ccc(COc2ncnc3c2ncn3CCCNCCN2CCOCC2)cc1	none (no result: ELG1 repair inh, TDP1 block)
COc1cccc(N2CC(NC(=O)Cc3cccs3)CC2=O)c1 (centres undefined)	none (no result: Giardia killer, ELG1 repair inh, IL1B secr inh)
Cc1ccc(NC(=O)CCCc2nnc3n(C)c(=O)c4sccc4n23)cc1C	DT40 TDP1 no CPT inconclusive, DT40 TDP1 CPT inconclusive (no result: Giardia killer, ELG1 repair inh, IL1B secr inh)
Cc1ccc(CNC(=O)C2CCN(S(=O)(=O)c3cn(C)cn3)CC2)cc1	none (no result: Giardia killer, ELG1 repair inh, IL1B secr inh)
CCn1cc2nc(SCC(=O)Nc3ccccc3F)n(Cc3ccccc3)c(=O)c2n1	DT40 TDP1 no CPT inconclusive, DT40 TDP1 CPT inconclusive
Cn1c(=NC(=O)c2ccc(S(=O)(=O)N3CCCC3)cc2)sc2cc(F)ccc21	none (no result: Giardia killer, ELG1 repair inh, IL1B secr inh)
COc1ccc(-n2nc(C(=O)NCC(=O)N3CCN(c4ccccn4)CC3)c3ccccc3c2=O)cc1Cl	DT40 TDP1 no CPT 12µM, DT40 TDP1 CPT 12µM
Cn1c(C(=O)NCCN2CCN(Cc3ccccc3)CC2)cc2c(=O)n(C)c3ccccc3c21	DT40 TDP1 no CPT 23µM, DT40 TDP1 CPT 23µM (no result: TDP1 block)
O=C(O)c1cc(-c2ccc(N3CCOCC3)cc2)nn1-c1ccc(F)cc1	none
O=C1c2ccccc2-c2onc3c(NCCO)cc(NC4CCCCC4)c1c23	DT40 TDP1 no CPT inconclusive, DT40 TDP1 CPT 18µM (no result: Giardia killer, ELG1 repair inh, IL1B secr inh)
CCS(=O)(=O)c1ccc2oc(SCC(=O)NC34CC5CC(CC(C5)C3)C4)nc2c1	DT40 TDP1 no CPT 13µM, DT40 TDP1 CPT inconclusive
Cc1ccc(NC(=O)c2sc3nc(-c4cccs4)ccc3c2N)cc1F	DT40 TDP1 no CPT inconclusive (no result: Giardia killer, ELG1 repair inh, TDP1 block, IL1B secr inh)
CCCCN1CCc2c(c3ccccc3n2Cc2ccccc2)C1	DT40 TDP1 no CPT 23µM, DT40 TDP1 CPT 16µM (no result: TDP1 block)
O=C(NCCSc1c(-c2ccc(Br)cc2)[nH]c2ccccc12)c1ccc(S(=O)(=O)N2CCOCC2)cc1	DT40 TDP1 no CPT 4.11µM, DT40 TDP1 CPT 3.66µM (no result: Giardia killer, ELG1 repair inh, IL1B secr inh)
Cn1c(=O)c2c(-c3ccccc3)n(C3CCCCC3)cc2n(C)c1=O	DT40 TDP1 no CPT 9.2µM, DT40 TDP1 CPT 18µM
COc1ccc(C)cc1NC(=O)c1nnn(Cc2cccc(Br)c2)c1N	none (no result: Giardia killer, ELG1 repair inh, IL1B secr inh)
Cc1ccc(-c2csc3nc[nH]c(=S)c23)cc1C	DT40 TDP1 no CPT 21µM, DT40 TDP1 CPT 7.3µM
Cc1sc(NC(=O)c2ccco2)nc1-c1ccc2c(c1)CC(C)N2C(=O)C1CC1 (centres undefined)	DT40 TDP1 no CPT 3.55µM, ELG1 repair inh 14.6µM, DT40 TDP1 CPT 6.31µM, IL1B secr inh -72.9
O=C1CC(c2ccccc2)Cc2[nH]c(=O)c(C(=O)Nc3ccc(OC(F)(F)F)cc3)cc21 (centres undefined)	none (no result: Giardia killer, ELG1 repair inh, IL1B secr inh)
O=C1COc2ccc(-c3cc(-c4ccccc4)c4c(n3)-c3ccccc3OC4)cc2N1	DT40 TDP1 no CPT 9.2µM, DT40 TDP1 CPT 13µM (no result: Giardia killer, ELG1 repair inh, IL1B secr inh)
COc1cc(/C=C2/C(=O)c3cccc([N+](=O)[O-])c3C2=O)c(Br)cc1O	DT40 TDP1 no CPT 5.17µM, ELG1 repair inh inconclusive, DT40 TDP1 CPT 6.51µM
CN1C(C)(C)CC(=NOC(=O)c2ccccc2)CC1(C)C	none
CCOc1ccc(CNCc2c(C(=O)O)n(Cc3ccccc3F)c3cc(OC)ccc23)cc1	DT40 TDP1 no CPT 5.8µM, DT40 TDP1 CPT 18µM (no result: Giardia killer, ELG1 repair inh, IL1B secr inh)
CCc1ccc(C(=O)COC(=O)c2cc([N+](=O)[O-])ccc2N2CCOCC2)cc1	DT40 TDP1 no CPT 18.4µM, ELG1 repair inh inconclusive, DT40 TDP1 CPT inconclusive
c1ccc(Nc2nc3ccccc3[nH]2)nc1	DT40 TDP1 no CPT inconclusive, ELG1 repair inh inconclusive, DT40 TDP1 CPT inconclusive, IL1B secr inh -80
